The values below come from ChEMBL document CHEMBL3988442, “University of Dundee, Small-Polar-MMV Screening Library” (2021).

About 13,000 (27%) of roughly 48,000 compounds showed an effect of 50% or more. Some of the results follow.

The assay deals with Wolbachia pipientis. Description: Anti-Wolbachia Cell-Based Screen. More on the design: scale not given: in the data most compounds retested in dose-response had high values. Format: functional. Particulars: 5 µM.
On to `N#Cc1ccc(C(=O)NCCCNc2ccc(C(F)(F)F)cn2)cc1`, for which the “Percent Effect” value is reported as -7.343%.
The figure for `Cc1nc(C)c(CCNC(=O)NC2CC(=O)N(C(C)(C)C)C2)s1` (centres undefined) is -0.9476%; for `COc1ccc(SC(C)C(=O)N2CCC(C(N)=O)CC2)cc1` (centres undefined) it is -1.042%.
With `Cc1nn(C)c(N2CCOCC2)c1CNCc1ccnn1C`, the “Percent Effect” value came to 142.8%.
Consider `Cc1cc(NC(=O)NC(C)CN2CCN(c3ccccc3)CC2)on1` (centres undefined), for which the “Percent Effect” value is -17.45%.
`Cc1cccc(Cn2cc(C)c(N)n2)c1`: the “Percent Effect” value was 142%.
The figure for `CC(C)c1cc(C(=O)N(c2ccc(F)cn2)C2CCOCC2)nn1C` is -15.95%.
On to `Cc1cccc(-c2nnc(C(C)NCCn3cc(C)cn3)o2)c1` (centres undefined), for which the “Percent Effect” value was found to be -10.86%.
Take `CC(=O)Nc1nc(CN2CCCC2Cn2cccn2)cs1` (centres undefined): the “Percent Effect” value is -22.51%.
The figure for `Fc1ccc(Oc2ccc(CNCC3CNc4ccnn4C3)cn2)cc1` (centres undefined) is 99.62%; for `CCCn1nc(-c2nc(COc3ccccc3)no2)ccc1=O` it is -3.247%.
Then `COc1cccc(CN2CC3(CCNCC3)CCC2=O)c1OC`, with -5.805%.
Regarding `O=C1NCCN1CCNCC1(O)CCCN(CCC2CCCCC2)C1=O` (centres undefined), the “Percent Effect” value was -3.271%.
For the compound `CN1C[C@H](O)C[C@H]1c1nc(-c2ccc3c(c2)OCO3)no1`, the “Percent Effect” value is recorded as -5.095%.
Then `CC(CS(C)(=O)=O)N(C(=O)CCc1ccc(Cl)s1)C1CC1` (centres undefined), with -4.139%; and `Cc1csc(N2CCN(Cc3ccccn3)CC2C)n1` (centres undefined), with 18.1%; and `CCN(Cc1ccncc1)C(=O)c1cc(C)c(C)c(S(N)(=O)=O)c1`, with 3.273%.
Then `O=C(Nc1ccc(-c2cscn2)cc1)C1CCCN(Cc2ccon2)C1` (centres undefined), with -5.748%.
Then `COCCOc1ccc(NCc2cccc3cn[nH]c23)cn1`, with -20.32%; and `c1ccc(-c2nc3c(c(NCCCn4cncn4)n2)CCNCC3)nc1`, with -4.021%; and `COc1ccc(CN(C)[C@@H]2CN(C(=O)c3cccnc3)C[C@H]2O)cc1`, with 87.24%.
For `CCOC(=O)NCCNC(=O)c1cc(Br)cn1C(C)C`, the “Percent Effect” value is -7.035%.
For `Cc1noc(CCNS(=O)(=O)N2CCCC2c2ccc(C)o2)n1` (centres undefined), the “Percent Effect” value was 4.735%.
Then `CN(C)C(=O)N1C[C@@H]2COC[C@]2(c2nnc(C3CC3)o2)C1`, with 1.303%; and `O=C(O)CCc1cc2n(n1)CCN(Cc1ccc3[nH]ccc3c1)C2`, with -14.18%.
For `CC(O)CNCc1ccccc1C(F)(F)F.Cl` (centres undefined), the “Percent Effect” value turned out to be -7.899%.
In the case of `CC(C)C1CN(C(=O)c2ccncc2)CCS1` (centres undefined), the “Percent Effect” value is -8.547%.
In the case of `C[C@H](NS(C)(=O)=O)C(=O)NCc1cc(-c2ccco2)n(CC(F)(F)F)n1`, the “Percent Effect” value worked out at 97.84%.
The figure for `COCCN1CCC2(CC1)CC1(CCN(S(C)(=O)=O)CC1)N(C)C2=O.O=C(O)C(F)(F)F` is -9.423%; for `CC(=O)c1ccc(-n2ccc3nc(N4CCCC4)ncc3c2=O)cc1` it is -1.476%.
In the case of `Cc1ccc(NC2CCCN(CCc3ccccc3)C2)nn1` (centres undefined), the “Percent Effect” value is 81.81%.
Turning to `O=C(Cc1ccccn1)N1C[C@@H]2CC[C@H](C1)N(Cc1ccccc1)C2=O`, the “Percent Effect” value is -26.39%.
Then `CNS(=O)(=O)CCCNC(C)(C)c1nc(C)cs1`, with 1.727%; and `COc1cccc(-n2cc(CN(C)Cc3ccnc(C(C)C)n3)cn2)c1`, with 92.54%.
In the case of `CCOC(=O)CN1C(=O)CN(S(C)(=O)=O)CCC(OC)c2ccccc21` (centres undefined), the “Percent Effect” value amounted to 83.87%.
Regarding `COCC(=O)N1CCC(C(=O)N(C)CCCc2nccn2C)CC1`, the “Percent Effect” value was -11.58%.
Then `CCOc1cc(Cl)ccc1CNC(=O)N1CCCC(CO)C1` (centres undefined), with -9.935%; and `CNC(=O)C1CN(C(=O)c2ccccc2)Cc2cn(C)nc21` (centres undefined), with 107.7%; and `CCN(C(=O)CN1CCC(c2cc3ccccc3[nH]2)CC1)C1CC1`, with -6.072%.
For `CC(C)c1cc(N2CCC(NS(C)(=O)=O)C2)nc(C(C)C)n1` (centres undefined), the “Percent Effect” value stood at 107.7%.
Then `CCN1CCc2c(c(COC)nn2C)C1`, with -29.06%; and `Fc1cccc(Oc2ccc(CNCC3CNc4ccnn4C3)cn2)c1` (centres undefined), with 5.815%; and `CC(C)c1noc(CS(=O)(=O)CC(=O)NCCOc2ccccc2)n1`, with 13.06%.
The figure for `CC(C)=CCCC1(C)C=Cc2c(cc(C)n(CCC(=O)O)c2=O)O1` (centres undefined) is 110.1%.
As to `Cc1cnn(CC2CCCN2C(=O)c2nccc3ccccc23)c1` (centres undefined), the “Percent Effect” value is given as -8.549%.
For `Cn1c(=O)n(C)c2nc(Cl)c(CC(=O)c3ccccc3)n2c1=O`, the “Percent Effect” value is 119.1%.
Regarding `COc1c(C2CCCN2C(=O)c2csc(C(C)C)n2)c(C)nn1C` (centres undefined), the “Percent Effect” value is recorded as 8.615%.
Turning to `CSc1ccc(-n2ccnc2-c2cc3n(n2)CCNC3)cc1`, the “Percent Effect” value is -5.547%.
The figure for `Cc1ccc(C(=O)N(Cc2ccc(F)cc2)C2CC2)c(=O)[nH]1` is -2.478%; for `O=C(CC1CCCC1)N1CCCC(c2n[nH]c3nccnc23)C1` (centres undefined) it is -9.091%.
The figure for `Cc1nn(C)cc1C(=O)N1CCCN(C2Cc3ccccc3C2)CC1` is -1.892%; for `O=C(c1c[nH]c(=O)c(Cl)c1)N1C[C@@H]2CC[C@H](C1)N(Cc1ccccc1)C2` it is -15.02%; for `CC(=O)NCc1ccc(C(=O)N2CCCC2c2cnn(C)c2)o1` (centres undefined) it is 4.332%.
Then `COc1ccc(CC(=O)N2CCCC2Cn2cc(C)cn2)c(OC)c1` (centres undefined), with 126.4%; and `O=C(NC[C@@H]1C[C@@H]2CN(C(=O)CO)C[C@H]2O1)c1ccsc1`, with 119.3%; and `CN(Cc1ccccc1)CC(C)(C)NC(=O)c1ccc(C(N)=O)cn1`, with 12.65%.
On to `N#Cc1ccc(CCC(=O)N2CCCC(n3cncn3)C2)cc1` (centres undefined), for which the “Percent Effect” value worked out at 122.1%.
As to `CN(C)C(=O)CCCS(=O)(=O)Cc1cc(Cl)c2c(c1)OCCO2`, the “Percent Effect” value was 4.566%.
The figure for `Cc1nnc([C@@H]2C[C@H]3CN(C(=O)c4c(C)noc4C)C[C@H]3O2)[nH]1.O=C(O)C(F)(F)F` is -14.34%; for `COc1cc(Oc2ncccc2C(F)(F)F)ccc1CN1CCCC1` it is 7.614%.
Consider `CN(C)CCN1CC2(CCCN(c3ccc(Cl)cn3)C2)CCC1=O` (centres undefined), for which the “Percent Effect” value is listed as -8.264%.
On to `O=C(O)CSc1nnc(-c2cn[nH]c2)n1-c1ccccc1C(F)(F)F`, for which the “Percent Effect” value came to -22.33%.
Then `CN(Cc1ccsc1)C(=O)c1cc(S(=O)(=O)N(C)C)ccc1Cl`, with 5.417%; and `COc1c(CNCc2cccnc2N2CCCCC2)c(C)nn1C`, with 105.9%.
